Bioassay records as filed in PubChem BioAssay.
This is a sample that favours compounds with a hit; in the whole collection about 2.3% have one here.
Tau FP inhib: qHTS for Inhibitors of Tau Fibril Formation, Fluorescence Polarization | Microtubule-associated protein tau (Homo sapiens), P10636 | K18 P301L tau heparin fibrillization, Alexa594 FP, 6 h | Potency, µM (top dose mostly 57.7 µM), without a hit: at the top dose activity, negative = inhibition, actives largely listed as inhibitors | actives 0.39% (n = 280,000) | AID 1468, 2008; also: potency is read from the fitted curve at half-maximal effect; nearly all actives have a fitted effect of over 55% in size
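Quantitative HTS format: compounds meet 15 uM recombinant K18 P301L tau and Alexa 594-tau tracer in 100 mM sodium acetate pH 7; 20 uM heparin triggers fibrillization at 37 C over 6 hr; FP gives the signal.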
USP1 inh: Inhibitors of USP1/UAF1: Primary Screen | Ubiquitin carboxyl-terminal hydrolase 1 (Homo sapiens), O94782 | recombinant USP1/UAF1, Ub-Rhodamine cleavage fluorescence | Potency, µM (titrated, usually from 57.1 µM), inactives show at the highest dose activity change, negative = inhibition, actives largely listed as inhibitors | actives 0.23% (n = 390,000); also: potency is read from the fitted curve at half-maximal effect; nearly all actives have a fitted effect of over 60% in size
Target sequence (O94782 whole entry, looked up): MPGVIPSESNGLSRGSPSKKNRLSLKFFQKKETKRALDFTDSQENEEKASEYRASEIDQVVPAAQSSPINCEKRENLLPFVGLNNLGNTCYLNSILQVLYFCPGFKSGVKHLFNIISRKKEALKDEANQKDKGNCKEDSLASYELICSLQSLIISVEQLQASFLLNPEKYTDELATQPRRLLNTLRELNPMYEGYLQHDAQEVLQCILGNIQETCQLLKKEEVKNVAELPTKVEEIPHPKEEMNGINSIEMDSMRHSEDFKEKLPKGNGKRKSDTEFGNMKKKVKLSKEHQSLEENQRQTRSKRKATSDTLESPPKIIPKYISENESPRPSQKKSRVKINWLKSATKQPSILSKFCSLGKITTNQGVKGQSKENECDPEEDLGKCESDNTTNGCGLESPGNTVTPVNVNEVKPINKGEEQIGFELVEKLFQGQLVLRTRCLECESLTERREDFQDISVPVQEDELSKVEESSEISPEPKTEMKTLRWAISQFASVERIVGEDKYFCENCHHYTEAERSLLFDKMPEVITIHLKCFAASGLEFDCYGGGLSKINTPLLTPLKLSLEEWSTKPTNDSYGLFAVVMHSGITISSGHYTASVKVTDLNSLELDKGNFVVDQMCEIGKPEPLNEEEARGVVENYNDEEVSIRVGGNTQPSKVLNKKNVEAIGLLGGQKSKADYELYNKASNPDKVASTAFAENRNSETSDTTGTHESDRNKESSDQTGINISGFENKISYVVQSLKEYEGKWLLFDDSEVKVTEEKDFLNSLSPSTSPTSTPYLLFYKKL
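USP1/UAF1 complex at 1 nM was preincubated with compound for 15 min at room temperature, then Ub-Rho substrate (150nM final) was added. Fluorescence (480/540 nm) was read kinetically, 6 reads every 60 seconds.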
Tau ThT inhib: qHTS for Inhibitors of Tau Fibril Formation, Thioflavin T Binding | Microtubule-associated protein tau (Homo sapiens), P10636 | Potency, µM (doses to about 57.4 µM), without a hit: at the highest dose activity, negative = inhibition, usual class: inhibitors | AID 1460, 2008 | actives 2.1% (n = 270,000) | recombinant tau K18 P301L, heparin-induced fibrillization, ThT fluorescence; also: potency is read from the fitted curve at half-maximal effect; nearly all actives have a fitted effect of over 55% in size
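In this qHTS, human K18 P301L tau is incubated with compound and heparin for 6 hr at 37 C, and Thioflavin T fluorescence then reports fibril load.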
Tau fluor counter: Counterscreen qHTS for Inhibitors of Tau Fibril Formation, Fluorescence Polarization | tau K18 P301L Alexa594 fluorescence, heparin fibrillization | Potency, µM (highest dose often 57.7 µM), inactives show at the highest dose activity change, negative = decrease | actives 0.93% (n = 280,000) | AID 1463, 2008; also: potency is read from the fitted curve at half-maximal effect; nearly all actives have a fitted effect of over 55% in size
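Human tau K18 P301L (15 uM unlabeled, 0.24 uM Alexa 594-labeled) in 100 mM sodium acetate pH 7 with 20 uM heparin, 6 hr at 37 C. ThT 30 uM added, 1 hr ambient; Alexa 594 FP and total fluorescence read at 555/632 nm.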
Coupling enz: qHTS Assay for Inhibitors of Fructose-1,6-bisphosphate Aldolase from Giardia Lamblia: Coupling assay counterscreen; activity change, negative = inhibition, % at 58.2 µM, hits read low; coupling enzyme system counterscreen, AmpLite Red fluorescence; actives 0.67% (n = 290,000); in the data active = activity change below about -30%
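Fluorescence at 525 nm excitation and 598 nm emission measured inhibition of the coupled detection system without aldolase. Compounds (at 57.5 uM final) were preincubated 10 min at room temperature with coupling enzyme reagent before a 20 min substrate/AmpLite Red step.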
The depositor's hits bear a star; ? = inconclusive; . = not tested or not shown; ! = repeats disagree; [ ] = another dose, or the depositor's remark. Unless noted, calls follow the shape of the dose curve; as a rule, active = well fitted curve in the direction sought with a large enough effect; inconclusive = small, poorly fitted or top-dose-only effect, or another doubt; inactive = no such curve, though single readings can be large; an effect the other way counts as inactive or inconclusive. % is scaled to controls: 0 for no effect and ±100 for the full control effect.

SMILES	Tau FP inhib	USP1 inh	Tau ThT inhib	Tau fluor counter	Coupling enz
CC(C)[C@H](N[C@@H](C)c1ccccc1)c1c(O)ccc2ccccc12	.	-16%	.	.	0
COc1ccc(-c2coc3cc(O)ccc3c2=O)c(O)c1O	16µM*	.	10µM*	13µM*[quencher]	-13
CN(C)S(=O)(=O)c1ccc(Cl)c(C(=O)Nc2nc3ccccc3[nH]2)c1	-2%	-7%	-1%	-3%	-1
CCN(CC)c1nc(N)c2c(N)nc3c(c2c1C#N)CC(c1ccccc1)O3 (configuration not stated)	12%	-12%	?	32µM*[quencher]	0
COc1cccc(-c2ccc3c(N)c(C(=O)c4ccc(Cl)cc4)sc3n2)c1	?	-24%	4.5µM*	2.8µM*[quencher]	.
O=C(N/N=C/C(Cl)=C/c1ccc([N+](=O)[O-])cc1)C(=O)Nc1cccc(C(=O)O)c1	-7%	-13%	3.5µM*	?	-1
CC(C)(C)NC(=O)C(c1cccnc1)N(C(=O)c1ccc(Cl)nc1)C1CCCC1 (configuration not stated)	-65%	-10%	13µM*	-37%	-51*
Cc1cc(C)c(C#N)c(Sc2ccccc2N)n1	-6%	-23%	-17%	0%	0
COc1ccc2[nH]cc(CCNc3nc(-c4ccoc4)nc4ccccc34)c2c1	?	.	?	32µM*[quencher]	-6
C=CC1=C2C=C(C3CC3)N(CC3CC3)C=C2C(=O)C(C)(OC(=O)c2ccco2)C1=O (configuration not stated)	-1%[11.6 µM]	?	-16%[11.5 µM]	-3%[11.6 µM]	-31*
CC(=O)Nc1ccc(NC(=O)C(=O)N/N=C/c2cccnc2)cc1	0%	-8%	.	-7%	0
CN(C)c1ccc(/C=N/NC(=O)c2nonc2N)cc1[N+](=O)[O-]	0%	4%	16µM*	-18%	-3
Cc1cccc(NC2=C(NCCO)C(=O)c3ccccc3C2=O)c1	?	32µM*	25µM*	?	-35*
Cc1ccc(O)c(NC2=C(Cl)C(=O)N(Cc3ccccc3)C2=O)c1	?	-15%	13µM*	?	-3
CCN(CC)S(=O)(=O)c1cccc(C(=O)OCC(=O)Nc2ccc3c(c2)c2ccccc2n3CC)c1	?	-4%	-16%	?	2
c1cc(Nc2cccc3nccnc23)c2nccnc2c1	-3%	-23%	5µM*	-28%	0
CNC(=O)COC(=O)c1cc(F)c(F)cc1Cl	0%	-7%	4%	13%	0
Cc1ccc(C(C)C)c(OCC(=O)N2CCC(c3nc4ccccc4o3)CC2)c1	1%	-18%	?	-27%	.
CNC(=O)c1c(NC(=O)/C=C/c2ccccc2)sc2c1CCC2	-2%	-16%	14µM*	?	.
Cc1cc(-c2csc(N)n2)c(C)n1C	?	-22%	32µM*	?	-30
O=c1cc(-c2ccccc2)oc2c(O)c(O)ccc12	-9%	.	?	?	-9
Cc1cccc(C)c1Nc1c(-c2ccc(O)cc2)nc2sccn12	11%	-18%	?	?	.
Cn1c(SCC(=O)N=Nc2c(O)[nH]c3ccccc23)nc2ccccc21	-4%	.	-4%	-4%	1
COc1ccc(C(=O)c2no[n+]([O-])c2C(=O)c2ccc(OC)cc2)cc1	?	-15%	18µM*	-28%	-1
Cc1cc(C)cc(Nc2cc(C(=O)NCCCN(C)C3CCCCC3)c3ccccc3n2)c1	4%	-24%	?	3.2µM*[quencher]	.
SMILES	Tau FP inhib	USP1 inh	Tau ThT inhib	Tau fluor counter	Coupling enz
Cc1ccc2nc(CSc3nc(C)ccc3C#N)[nH]c2c1	2%	-12%	11µM*	?	-9
CC(=O)Nc1cccc(C(=O)/C=C/c2ccc(N(C)C)cc2)c1	0%	5.6µM*	25µM*	16µM*[quencher]	-8
S=C(Nc1ccc(Cl)cc1)Nc1cccc2cnccc12	?	?	25µM*	?	-48*
COc1ccccc1NC(=O)C1=C(C)NC(=O)NC1c1ccccc1[N+](=O)[O-] (configuration not stated)	-15%	5%	?	-23%	-41*
CN(C)c1ccc(/C=C2/C=C(c3ccc4c(c3)CCCC4)OC2=O)cc1	?	-20%	3.2µM*	?	1
Brc1ccc2[nH]c3c(N4CCc5ccccc5C4)ncnc3c2c1	10%	-23%	-16%	11µM*[quencher]	3
CCOC(=O)c1sc2ncc([N+](=O)[O-])cc2c1N	8%	-24%	7.9µM*	-19%	-4
CCn1c(SC(C)C(=O)Nc2ccc(N3CCOCC3)cc2)nnc1C1CC1 (configuration not stated)	.	-22%	.	.	.
CC(C)=CC1C(CO)C1(C)C (configuration not stated)	-2%	.	-2%	0%	2
CCC(C)NC(=O)c1cccc(NC(=O)c2nsc3ccccc23)c1 (configuration not stated)	-3%	-3%	-8%	-14%	.
O=C(COC(=O)c1ccc(F)cc1Cl)NC(=O)NC1CCCC1	.	-12%	.	.	.
Cc1ccc(C)c(NC(=O)CSc2nc(=O)n(CCN3CCOCC3)c3c2CCC3)c1	-3%	8%	-2%	2%	.
COc1ccc2nc(/C(C#N)=C\c3ccc(Oc4ccc([N+](=O)[O-])cn4)cc3)[nH]c2c1	-13%	-25%	5µM*	?	0
COc1ccc(OC)c(S(=O)(=O)NCC(c2ccc(N(C)C)cc2)N2CCOCC2)c1 (configuration not stated)	2%	-18%	?	?	.
Cc1ccccc1CN1C(=O)c2ccccc2S(=O)c2ccc(C(=O)NCc3ccc(Cl)cc3)cc21 (configuration not stated)	-19%	-20%	5%	-15%	.
C/C(Cn1nnc([N+](=O)[O-])n1)=N\NC(=O)c1ccc(C)cc1	5%	-6%	-4%	2%	-38*
CC[n+]1c(/C=C/c2c[nH]c3ccccc23)ccc2cc(C)ccc21	?	?	2µM*	1.3µM*[fluorescent]	-4
NC(=O)c1cc(S(=O)(=O)NCC2CCC(C(=O)Nc3ccc(Cl)cc3)CC2)cs1 (configuration not stated)	?	-20%	11%	-2%	.
NC(=O)c1cccc(N=Cc2cc(Cl)cc(Cl)c2O)c1	11%	-19%	1%	4%	-8
O=[N+]([O-])c1ccccc1NCc1c(O)ccc2ccccc12	-13%	-28%	?	13µM*[quencher]	-22
CC1=NN(c2ccc(Cl)cc2)C(=O)/C1=C\c1cccn1-c1ccc(S(N)(=O)=O)cc1	11%	-11%	7.1µM*	11µM*[quencher]	2
